Source: PubChem (National Center for Advancing Translational Sciences (NCATS))
Shown are actives, neighbours in structure and some others; about 6.9% of the full set was active somewhere.
L3MBTL1 inh: inhibitors of human L3MBTL1 | Q9Y468 | AlphaScreen L3MBTL1–H3K9me1 peptide binding | Potency, µM (highest dose often 57.1 µM), hits mostly inhibitors | 230,000 tested, 0.66% active; further: nearly all actives have a fitted effect of over 60% in size
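AlphaScreen assay: L3MBTL1 (50 nM final) was preincubated 30 min at room temperature with biotinylated H3(1-15)K9me1 peptide (75 nM final), then 30 min with library compounds; streptavidin donor and nickel chelate acceptor beads (10 ug/mL final) added, 30 min dark.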
HP1b chromo inh: HP1-beta chromodomain-methylated histone interaction inhibition | AlphaScreen HP1-beta / biotin-H3K9me3 peptide binding | Potency, µM (doses to about 114 µM), actives largely listed as inhibitors | 390,000 tested, 0.56% active; further: nearly all actives have a fitted effect of over 70% in size
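Compound inhibition of the preformed complex between 50 nM HP1-beta and 50 nM biotinylated H3K9me3 peptide was read by AlphaScreen. Buffer was PBS pH 7.4 with 0.01% Tween-20. Incubations ran 30 min at room temperature, with 10 ug/mL donor/acceptor beads.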
VDR inhibitor: blocks the human vitamin D receptor; P11473; VDR-SRC2-3 peptide fluorescence polarization, 2 h; Potency, µM, actives largely listed as inhibitors; 400,000 tested, 0.93% active; AID 504847
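Compounds are added to VDR with labelled SRC2-3 coactivator peptide and held 2 h at room temperature. Inhibition of the VDR–peptide interaction is then read as a change in fluorescence polarization.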
PLK1 PBD inh: inhibitors of human PLK1 polo-box domain binding. P53350. Plk1 PBD binding of FITC phosphopeptide, fluorescence polarization. Potency, µM, actives largely listed as inhibitors. 360,000 tested, 2.8% active. AID 720504; further: series mostly up to about 57 µM; nearly all actives have a fitted effect of over 65% in size
Target sequence (P53350 whole entry, looked up, the tested form may be a part): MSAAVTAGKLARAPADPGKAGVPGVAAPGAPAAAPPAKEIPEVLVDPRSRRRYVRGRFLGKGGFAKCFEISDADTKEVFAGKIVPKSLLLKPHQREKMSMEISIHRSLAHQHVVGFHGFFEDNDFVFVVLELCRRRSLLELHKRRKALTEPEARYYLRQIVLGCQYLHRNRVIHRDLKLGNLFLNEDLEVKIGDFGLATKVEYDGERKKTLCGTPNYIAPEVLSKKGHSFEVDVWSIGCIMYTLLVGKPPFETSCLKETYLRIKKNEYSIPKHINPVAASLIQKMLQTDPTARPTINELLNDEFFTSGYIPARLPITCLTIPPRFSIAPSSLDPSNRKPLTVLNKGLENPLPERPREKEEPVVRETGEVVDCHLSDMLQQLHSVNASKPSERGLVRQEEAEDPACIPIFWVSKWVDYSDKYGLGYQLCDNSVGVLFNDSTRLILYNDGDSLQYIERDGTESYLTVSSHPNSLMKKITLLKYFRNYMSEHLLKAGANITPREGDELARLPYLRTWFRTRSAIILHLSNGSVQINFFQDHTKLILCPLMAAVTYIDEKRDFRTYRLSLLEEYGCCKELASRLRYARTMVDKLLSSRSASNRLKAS
BAZ2B inh: inhibitors of human BAZ2B bromodomain; Q9UIF8; AlphaScreen BAZ2B-H3K14Ac peptide displacement; Potency, µM (titrated, usually from 114 µM), most hits filed as inhibitors; 360,000 tested, 4.4% active; further: nearly all actives have a fitted effect of over 60% in size
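BAZ2B 50 nM plus b-H3(5-23)K14Ac 50 nM, PBS pH 7.4/0.01% Tween-20, 30 min RT; compound added (max 110 uM), 30 min RT; streptavidin donor/Ni-chelate acceptor beads 10 ug/mL final, 20 min dark; AlphaScreen read.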
JMJD2A Tudor inh: blocks the human JMJD2A Tudor domain; AlphaScreen JMJD2A-Tudor / H3K4me3 peptide binding; 390,000 tested, 4.4% active; O75164; Potency, µM (series often up to 114 µM), hits mostly inhibitors; AID 504339; further: nearly all actives have a fitted effect of over 50% in size
Hits are given with their value; – = inactive; ? = inconclusive; · = not tested or not shown; [ ] = dose if it differs, or a comment. The call rests on the fitted dose curve; in most records, active means well fitted curve in the direction sought with a large enough effect; inconclusive means small, poorly fitted or top-dose-only effect, or another doubt; inactive means no such curve, though single readings can be large; an effect the other way counts as inactive or inconclusive.

SMILES	L3MBTL1 inh	HP1b chromo inh	VDR inhibitor	PLK1 PBD inh	BAZ2B inh	JMJD2A Tudor inh
Cc1ccc(/C(O)=C2/C(=O)C(=O)N(CC(=O)O)C2c2ccc([N+](=O)[O-])cc2)cc1 (stereo unspecified)	–	–	?	–	?	50µM
COc1cc(C(O)c2nc(-c3cccc(C#N)c3)cs2)ccc1F (stereo unspecified)	·	·	·	–	·	·
CCc1ccccc1NC(=O)C(=O)NCC(c1cccnc1)N1CCN(c2ccccc2F)CC1 (stereo unspecified)	·	–	–	·	–	–
C[C@H]1[C@@H](Cc2cc(Cl)cc(Cl)c2)N(c2ccccc2)c2ccccc2CN1Cc1ccccc1	·	·	·	–	·	·
CCOC(=O)c1c(C)[nH]c(N=Nc2ccccc2C)c1C	·	–	–	–	31.6µM	25.1µM
COc1ccc(-c2c(C)nn3c(N4CCN(c5ccccc5F)CC4)cc(C)nc23)cc1OC	·	–	–	·	–	–
CCc1cccc(NC(=O)Cn2c(=O)n(CC(=O)NCCc3ccccc3)c(=O)c3ccccc32)c1	·	–	–	·	?	–
COc1ccc(N2CCN(C(=O)CSc3nnc4n3C(C)(C)Cc3ccccc3-4)CC2)cc1	–	–	–	–	?	–
O=C1C=C(O)c2[nH]c(=O)ccc2C1=O	·	–	–	–	·	10µM
Cn1c(Cc2cccc3ccccc23)nnc1SCC(=O)N1CCN(c2ccccc2)CC1	–	–	–	–	?	79.4µM
Cc1ccc(CN(C(=O)c2ccc(C(C)(C)C)cc2)c2ccccn2)o1	·	–	–	·	–	–
Clc1ccccc1CN1CCN(/N=C/c2ccncc2)CC1	?	–	–	–	44.7µM	?
COc1ccc(NS(=O)(=O)c2cc(NC(=O)c3cnccn3)ccc2N2CCCC2)cc1	–	?	?	21µM	–	?
O=[N+]([O-])c1ccc(N/N=C/c2sc(N3CCOCC3)nc2-c2ccccc2)c(S(=O)(=O)Nc2ccc(Cl)cc2)c1	–	?	–	–	11µM	?
Cc1ccc2nc(SCC(=O)N(CC(C)C)c3c(N)n(Cc4ccccc4)c(=O)[nH]c3=O)[nH]c2c1	–	–	–	–	–	–
COC(=O)C1CC1[C@H](NC(=O)c1cccnc1)c1ccccc1 (stereo partly specified)	·	–	–	·	·	–
COc1cccc(-n2c(C)c3c(OC)cccc(=O)c3c2C)c1	–	–	–	–	56.2µM	?
COc1ccc(C(=O)/C=C/c2cn(CC(O)CN3CCCCCC3)c3ccccc23)cc1OC (stereo unspecified)	·	–	–	·	28µM	?
CCCc1cc(=O)oc2cc(C)cc(OC(C)C(=O)NCCN3CCOCC3)c12 (stereo unspecified)	·	–	–	–	–	–
CCOc1ccc(-c2nnc(SCC(=O)NCCC(C)C)nc2-c2ccc(OCC)c(OC)c2)cc1OC	·	–	–	·	–	–
O=[N+]([O-])c1ccc(O)c(C=NN2CCCCC2)c1	·	·	·	–	·	·
c1ccc(-c2ccccc2OCCN2CCCC2)cc1	–	?	–	–	56µM	22µM
Cc1cc(S(=O)(=O)NCCCN2CCOCC2)c(Cl)cc1Cl	·	–	–	–	–	–
CCN(CC)c1ccc(/C=N\N2CCN(Cc3ccc(C)cc3)CC2)cc1	?	20µM	–	–	17.8µM	22.4µM
Cc1ccc(S(=O)(=O)Cc2nc(-c3ccc(C(=O)NCc4ccccc4F)cc3)oc2C)cc1	·	–	–	·	?	–
SMILES	L3MBTL1 inh	HP1b chromo inh	VDR inhibitor	PLK1 PBD inh	BAZ2B inh	JMJD2A Tudor inh
COc1ccc(-c2ccc(CCC(=O)O)n2CC(=O)Nc2cccc(Cl)c2C)cc1	·	–	–	·	?	–
COC(=O)c1ccc(OCCN2CCCCCC2)cc1	–	–	–	–	?	–
CCOC(=O)Cc1ccc(NC(=O)c2ccccc2Br)cc1	–	–	–	–	–	–
O=C(CNCc1ccco1)Nc1cc(S(=O)(=O)N2CCOCC2)ccc1N1CCOCC1	–	?	–	–	·	18µM
CCOCCCn1c(=N)c(S(=O)(=O)c2ccc(Cl)cc2)cc2c(=O)n3cccc(C)c3nc21	·	–	–	·	–	–
CC1(NC(=O)CCc2nc3sc4c(c3c(=O)[nH]2)CCCC4)CCS(=O)(=O)C1 (stereo unspecified)	?	–	–	–	79.4µM	?
CCOC(=O)C1CCN(Cc2ccc(OC)cc2OC)CC1	–	?	–	–	?	1.78µM
Cc1ccc(C(C)C)c(OCC(=O)Nc2c(C(=O)c3ccccc3)oc3ccccc23)c1	·	–	–	·	–	–
CCn1c(=O)c(C(=O)CN2c3ccccc3CC2C)c(N)n(Cc2ccccc2)c1=O (stereo unspecified)	–	?	–	–	35.5µM	?
COc1ccc(-c2c(C)c3ccc(O)c(CN4CCCCC4)c3oc2=O)cc1OC	·	–	–	·	–	–
CC(C)c1nc(Nc2nc3ccccc3o2)nc2c1CCCC2	·	·	·	·	·	–
C[C@@](N)(C(=O)O)c1ccc(S(=O)(=O)O)cc1	·	·	–	·	·	·
COc1ccc(N2CCN(C(=O)C3Cc4ccccc4N3C(C)=O)CC2)cc1 (stereo unspecified)	·	–	–	·	–	–
Cc1ccc(-n2ncc(C#N)c2/N=C/N2CCN(C)CC2)cc1	–[11.4 µM]	–	–	–	–	–
CC1Cc2cc(/C(O)=C3/C(=O)C(=O)N(CCCn4ccnc4)C3c3ccncc3)ccc2O1 (stereo unspecified)	–	–	–	–	?	–
O=C(/C=C/c1ccc(Br)o1)OCc1nc2ccsc2c(=O)[nH]1	3.2µM	–	–	?	40µM	40µM
CCOC(=O)COc1cc(-n2c(=S)[nH]c3cc(OC)c(OC)cc3c2=O)c(Cl)cc1Cl	0.708µM	–	–	–	–	?
O=C(O)c1ccccc1Nc1cccc(OCc2ccc3ccccc3n2)c1	?	–	–	–	44.7µM	?
CCCCOc1ccc(C(=O)CCN2CCCCC2)cc1	–	–	4.5µM	?	–	–
Cc1ccc2oc(C(=O)N(Cc3ccc(N(C)C)cc3)CC3CCCO3)c(C)c2c1 (stereo unspecified)	·	?	–	–	11µM	50µM
Cc1ccc(S(=O)(=O)N2CCOCC2)cc1NC(=O)COc1ccc(C(=O)c2ccccc2)cc1	–	–	89µM	–	–	–
COc1ccc(Nc2c3c(nc4ccc(NC(=O)/C=C/c5cc(OC)c(OC)c(OC)c5)cc24)CCCC3)cc1OC	·	–	–	·	10µM	?
c1ccc(CCCN2CCOCC2)cc1	–	?	–	–	?	20µM
Cc1cc(C(=O)NCc2ccco2)c2ccccc2n1	·	–	–	–	–	–
FC(F)(F)c1ccccc1-n1c(CN2CCCCC2)n[nH]c1=S	·	–	–	?	–	22µM
SMILES	L3MBTL1 inh	HP1b chromo inh	VDR inhibitor	PLK1 PBD inh	BAZ2B inh	JMJD2A Tudor inh
COc1ccc([N+](=O)[O-])cc1NC(=S)NC(NC(C)=O)C(Cl)(Cl)Cl (stereo unspecified)	–	–	–	27µM	–	–
Nc1cc(S(=O)(=O)Nc2cc(Cl)ccc2Cl)ccc1N1CCOCC1	–	?	35µM	1.9µM	–	?
CC(=O)N/N=C/c1cc(C(C)C)cc(/C=N/NC(C)=O)c1O	–	–	–	21.2µM	–	–
CC(=O)Nc1ccc(CN2CCCC(C(=O)c3ccc(C(F)(F)F)cc3)C2)cc1 (stereo unspecified)	–	–	–	–	–	–
COc1ccc(-n2c(COc3ccccc3)n[nH]c2=S)cc1	–[2.29 µM]	–	–	–	–	50.1µM
Cc1cc([N+](=O)[O-])cc2c1NC(c1ccccn1)C1CC=CC21 (stereo unspecified)	–	–	–	?	–	50µM
CC(=O)Nc1ccc(S(=O)(=O)NCC(=O)NNC(=O)COc2ccccc2Cl)cc1	–	–	–	18.9µM	–	–
